# Measurements taken from PubChem BioAssay (NCATS).
# Inconclusive results are not listed. Unmarked numbers belong to inactive results. Calls of active or inactive are those of the source. The call rests on the fitted dose curve; in most records, active means well fitted cell-killing curve with a large enough effect; inconclusive means small, poorly fitted or top-dose-only effect, or effect the other way; inactive means no such curve, though single readings can be large or run the other way.
# Experiments:
# [1] = Quantitative High-Throughput drug screen in 47 multiple myeloma cell lines against the NCATS MIPE library collection: OCIMY7_PLB cell viability assay (AID 1918987); details: OCI-MY7 myeloma viability, CellTiter-Glo ATP, 48 h; viability (% of DMSO): at 45.8 µM (top of the series); further: potency means the concentration at half of the fitted maximal effect; nearly all actives have a fitted effect of over 65% in size
# In short: (§1)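 Viability after 48 h drug exposure was measured as ATP-dependent luminescence. Cells, 500 per well, sat at 37 °C under 5% CO2; DMSO wells set 100%, media-only wells 0%.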
# [2] = Quantitative High-Throughput drug screen in 47 multiple myeloma cell lines against the NCATS MIPE library collection: XG6_PLB cell viability assay (AID 1919865); further: nearly all actives have a fitted effect of over 40% in size; further: potency means the concentration at half of the fitted maximal effect
# In short: as §1
# [3] = Quantitative High-Throughput drug screen in 47 multiple myeloma cell lines against the NCATS MIPE library collection: VP6_DJ cell viability assay (AID 1919867); further: nearly all actives have a fitted effect of over 40% in size; further: potency means the concentration at half of the fitted maximal effect
# In short: as §1
# [4] = Quantitative High-Throughput drug screen in 47 multiple myeloma cell lines against the NCATS MIPE library collection: RPMI8226_ATCC cell viability assay (AID 1919871); further: nearly all actives have a fitted effect of over 30% in size; further: potency means the concentration at half of the fitted maximal effect
# In short: as §1
# [5] = Quantitative High-Throughput drug screen in 47 multiple myeloma cell lines against the NCATS MIPE library collection: OPM2_DSMZ cell viability assay (AID 1919872); further: nearly all actives have a fitted effect of over 30% in size; further: potency means the concentration at half of the fitted maximal effect
# In short: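 Approved and investigational drugs from MIPE 4.0 were added by pin tool to 500 cells per well. After 48 hours at 37C, ATP-based CellTiter-Glo luminescence indicated remaining viability.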
# [6] = Quantitative High-Throughput drug screen in 47 multiple myeloma cell lines against the NCATS MIPE library collection: KMS28BM_JCRB cell viability assay (AID 1919874); further: nearly all actives have a fitted effect of over 35% in size
# In short: as §1
# [7] = Quantitative High-Throughput drug screen in 47 multiple myeloma cell lines against the NCATS MIPE library collection: OCIMY5_PLB cell viability assay (AID 1918988); further: nearly all actives have a fitted effect of over 65% in size; further: potency means the concentration at half of the fitted maximal effect
# In short: as §1
# [8] = Quantitative High-Throughput drug screen in 47 multiple myeloma cell lines against the NCATS MIPE library collection: OPM1_PLB cell viability assay (AID 1918989); further: nearly all actives have a fitted effect of over 40% in size; further: potency means the concentration at half of the fitted maximal effect
# In short: as §1
# [9] = Quantitative High-Throughput drug screen in 47 multiple myeloma cell lines against the NCATS MIPE library collection: SKMM1_PLB cell viability assay (AID 1919863); details: SKMM1 myeloma viability, CellTiter-Glo ATP, 48 h; viability: hits give low values; further: nearly all actives have a fitted effect of over 35% in size; further: potency means the concentration at half of the fitted maximal effect
# In short: as §1
# [10] = Quantitative High-Throughput drug screen in 47 multiple myeloma cell lines against the NCATS MIPE library collection: U266_ATCC cell viability assay (AID 1919864); further: nearly all actives have a fitted effect of over 35% in size; further: potency means the concentration at half of the fitted maximal effect
# In short: as §1
# [11] = Quantitative High-Throughput drug screen in 47 multiple myeloma cell lines against the NCATS MIPE library collection: XG1_PLB cell viability assay (AID 1919866); further: nearly all actives have a fitted effect of over 35% in size; further: potency means the concentration at half of the fitted maximal effect
# In short: as §1
# [12] = Quantitative High-Throughput drug screen in 47 multiple myeloma cell lines against the NCATS MIPE library collection: UTMC2_PLB cell viability assay (AID 1919868); details: CellTiter-Glo ATP luminescence, 48 h; viability (% of DMSO control): at 45.8 µM (top of the series); further: nearly all actives have a fitted effect of over 55% in size; further: potency means the concentration at half of the fitted maximal effect
# In short: as §1
# [13] = Quantitative High-Throughput drug screen in 47 multiple myeloma cell lines against the NCATS MIPE library collection: PE2_PLB cell viability assay (AID 1919869); further: nearly all actives have a fitted effect of over 35% in size; further: potency means the concentration at half of the fitted maximal effect
# In short: as §1
# [14] = Quantitative High-Throughput drug screen in 47 multiple myeloma cell lines against the NCATS MIPE library collection: KMS11_JCRBsus cell viability assay (AID 1919873); further: nearly all actives have a fitted effect of over 50% in size; further: potency means the concentration at half of the fitted maximal effect
# In short: as §1
# [15] = Quantitative High-Throughput drug screen in 47 multiple myeloma cell lines against the NCATS MIPE library collection: PCM6_Riken cell viability assay (AID 1919870); further: nearly all actives have a fitted effect of over 30% in size; further: potency means the concentration at half of the fitted maximal effect
# In short: as §1
smiles,measurement,setting,value
COc1ccc(Cn2ccc3ccc(C(=O)NO)cc32)cc1,Potency,[1],9.35 µM (active)
same,Potency,[2],14.8 µM (active)
same,Potency,[3],9.35 µM (active)
same,Potency,[4],inactive
same,Potency,[5],inactive
same,Potency,[6],inactive
O=C1Nc2ccc(I)cc2C1=Cc1cc(Br)c(O)c(Br)c1,Potency,[7],8.33 µM (active)
same,Potency,[8],10.5 µM (active)
same,Potency,[9],18.7 µM (active)
same,Potency,[10],inactive
same,Potency,[2],inactive
same,Potency,[11],20.9 µM (active)
same,Potency,[12],14.8 µM (active)
same,Potency,[13],14.8 µM (active)
same,Potency,[4],inactive
same,Potency,[14],18.7 µM (active)
same,Potency,[6],inactive
CNC(=O)c1cc(COc2nnc(Nc3ccc(Cl)cc3)c3ccoc23)ccn1,Potency,[7],20.9 µM (active)
same,Potency,[8],inactive
same,Potency,[9],23.5 µM (active)
same,Potency,[10],inactive
same,Potency,[4],20.9 µM (active)
CN(C)c1ccccc1CN1CCCN(Cc2ccccc2N(C)C)C1c1ccncc1,Potency,[7],20.9 µM (active)
same,Potency,[8],20.9 µM (active)
same,Potency,[9],20.9 µM (active)
same,Potency,[10],14.8 µM (active)
same,Potency,[2],16.6 µM (active)
same,Potency,[13],18.7 µM (active)
same,Potency,[6],inactive
COc1cc2c(cc1OC)[C@@H]1Cc3ccc(OC)c(OC)c3CN1CC2,Potency,[7],5.9 µM (active)
same,Potency,[10],11.8 µM (active)
same,Potency,[2],inactive
same,Potency,[11],inactive
same,Potency,[4],18.7 µM (active)
same,Potency,[5],13.2 µM (active)
same,Potency,[14],7.43 µM (active)
CCNC(=O)[C@H]1O[C@@H](n2cnc3c(N)nc(NCCc4ccc(CCC(=O)O)cc4)nc32)[C@H](O)[C@H]1O,Potency,[7],0.0662 µM (active)
same,Potency,[8],inactive
same,Potency,[10],0.118 µM (active)
same,Potency,[11],inactive
same,Potency,[13],0.0469 µM (active)
same,Potency,[4],inactive
same,Potency,[14],inactive
CC(C)CN(C[C@H](O)[C@H](Cc1ccccc1)NC(=O)O[C@H]1CCOC1)S(=O)(=O)c1ccc(N)cc1,Potency,[7],2.96 µM (active)
same,Potency,[8],26.4 µM (active)
same,viability,[9],121%
same,Potency,[11],20.9 µM (active)
same,Potency,[3],20.9 µM (active)
same,Potency,[15],13.2 µM (active)
same,Potency,[5],18.7 µM (active)
N#Cc1c(N(CC(=O)O)CC(=O)O)sc(C(=O)O)c1CC(=O)O,Potency,[1],8.33 µM (active)
same,viability,[9],102%
same,Potency,[10],inactive
same,Potency,[12],23.5 µM (active)
same,Potency,[13],14.8 µM (active)
same,Potency,[4],inactive
same,Potency,[6],inactive
c1ccc(-c2oc3ncnc(NC[C@@H]4CCCO4)c3c2-c2ccccc2)cc1,Potency,[7],14.8 µM (active)
same,Potency,[8],13.2 µM (active)
same,Potency,[10],16.6 µM (active)
same,Potency,[2],10.5 µM (active)
same,Potency,[13],16.6 µM (active)
same,Potency,[4],23.5 µM (active)
same,Potency,[14],16.6 µM (active)
COC(=O)[C@H](c1ccccc1Cl)N1CCc2sccc2C1,Potency,[1],20.9 µM (active)
same,Potency,[2],inactive
same,Potency,[11],inactive
same,Potency,[12],inactive
same,Potency,[13],inactive
same,Potency,[15],inactive
same,Potency,[4],inactive
same,Potency,[5],inactive
same,Potency,[6],inactive
CCN1CCN(c2ccc(Nc3cc(N(C)C(=O)Nc4c(Cl)c(OC)cc(OC)c4Cl)ncn3)cc2)CC1,Potency,[7],13.2 µM (active)
same,Potency,[8],0.0235 µM (active)
same,Potency,[10],inactive
same,Potency,[2],6.62 µM (active)
same,Potency,[11],11.8 µM (active)
same,Potency,[3],23.5 µM (active)
same,Potency,[13],inactive
same,Potency,[4],inactive
same,Potency,[5],0.209 µM (active)
same,Potency,[14],inactive
same,Potency,[6],inactive
CN(C)CCOc1ccc(C(=C(CCCl)c2ccccc2)c2ccccc2)cc1,Potency,[7],26.4 µM (active)
same,Potency,[8],7.43 µM (active)
same,Potency,[9],23.5 µM (active)
same,Potency,[11],2.96 µM (active)
same,Potency,[3],inactive
same,Potency,[12],inactive
same,Potency,[15],3.72 µM (active)
same,Potency,[5],inactive
same,Potency,[14],inactive
CCOC(=O)[C@@H](N)CCC(=O)N[C@@H](CSCc1ccccc1)C(=O)N[C@@H](C(=O)OCC)c1ccccc1,Potency,[1],23.5 µM (active)
same,Potency,[2],11.8 µM (active)
same,Potency,[11],23.5 µM (active)
same,Potency,[12],23.5 µM (active)
same,Potency,[13],20.9 µM (active)
same,Potency,[4],inactive
same,Potency,[14],inactive
same,Potency,[6],inactive
COc1cc([C@@H]2c3cc4c(cc3[C@@H](O[C@@H]3O[C@@H]5CO[C@@H](C)O[C@@H]5[C@H](O)[C@@H]3O)[C@H]3COC(=O)[C@H]23)OCO4)cc(OC)c1O,Potency,[7],14.8 µM (active)
same,Potency,[8],14.8 µM (active)
same,Potency,[12],0.418 µM (active)
same,Potency,[13],1.18 µM (active)
NS(=O)(=O)c1cc(Cl)c(Cl)c(S(N)(=O)=O)c1,Potency,[7],inactive
same,Potency,[8],inactive
same,Potency,[10],inactive
same,Potency,[11],inactive
same,Potency,[3],inactive
same,Potency,[13],inactive
same,Potency,[15],inactive
same,Potency,[4],inactive
same,Potency,[6],inactive
Oc1ccc(C=Cc2cc(O)cc(O)c2)cc1,Potency,[7],13.2 µM (active)
same,Potency,[8],inactive
same,Potency,[15],inactive
same,Potency,[5],inactive
same,Potency,[14],16.6 µM (active)
same,Potency,[6],inactive
O[C@@H](COc1cccc2ncccc12)CN1CCN(C2c3ccccc3[C@@H]3[C@H](c4ccccc42)C3(F)F)CC1 (stereo partly drawn),Potency,[7],18.7 µM (active)
same,Potency,[8],23.5 µM (active)
same,Potency,[9],23.5 µM (active)
same,Potency,[10],8.33 µM (active)
same,Potency,[2],7.43 µM (active)
same,Potency,[11],7.43 µM (active)
same,Potency,[13],16.6 µM (active)
same,Potency,[14],4.18 µM (active)
